From PubChem BioAssay AID1159580 (chemical genetic matrix, 2015)
“And” between values parts separate entries of the source, which are not always exact repeats. Identical values can stand only once. In all, about 5,500 compounds went through this assay and about 2,000 (36%) were called active. Another 18% or so got no clear call; they are omitted. Cut-off read from the data, not from the text of the source: active = normalized growth mostly below about 0.91 (no sharp cut-off); inconclusive = no clear call, values can overlap the other calls; inactive = mostly above about 0.92. This is one part of the list.

Test: chemical genetic growth profiling, strain panel (AID 1159580);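 note: tested at 20 µM; growth read once vehicle control cultures reached saturation at 30 °C; 1 = growth at the plate median or of vehicle wells; lower values mean less growth of the strain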
Conditions: S. cerevisiae deletion strains, growth OD

Measured: normalized growth

CC(=O)O[C@@H]1CC2C(C)(C)C(=O)C=C[C@]2(C)C2CC[C@@]3(C)[C@H](c4ccoc4)OC(=O)[C@H]4O[C@]43[C@@]21C (stereo partly drawn)
inactive: locus YAL021C, strain ccr4, active compounds read low 1.03 | locus YAL026C, strain drs2, active compounds read low 0.99 | locus YAL030W, strain snc1, active compounds read low 0.997 | locus YBL061C, strain skt5, active compounds read low 1.01 | locus YBR009C, strain hhf1, active compounds read low 0.981 | locus YBR021W, strain FUR4, active compounds read low 0.983 | locus YBR023C, strain chs3, active compounds read low 1.01 | locus YBR171W, strain sec66, active compounds read low 0.982 | locus YBR229C, strain ROT2, active compounds read low 0.997 | locus YBR231C, strain swc5, active compounds read low 1 | locus YBR279W, strain paf1, active compounds read low 1.01 | locus YCL011C, strain gbp2, active compounds read low 0.994 | locus YCL016C, strain dcc1, active compounds read low 1.02 | locus YCL029C, strain bik1, active compounds read low 0.999 | locus YCL061C, strain MRC1, active compounds read low 0.972 | locus YCL069W, strain vba3, active compounds read low 0.968 | locus YCR088W, strain abp1, active compounds read low 0.98 | locus YDL005C, strain med2, active compounds read low 0.981 | locus YDL035C, strain GPR1, active compounds read low 1 | locus YDL040C, strain nat1, active compounds read low 0.998 | locus YDL074C, strain BRE1, active compounds read low 0.988 | locus YDL101C, strain DUN1, active compounds read low 1.01 | locus YDL134C, strain PPH21, active compounds read low 0.997 | locus YDL185W, strain tfp1, active compounds read low 1.01 | locus YDL192W, strain arf1, active compounds read low 0.991 | locus YDR001C, strain nth1, active compounds read low 0.972 | locus YDR069C, strain doa4, active compounds read low 1 | locus YDR101C, strain arx1, active compounds read low 0.984 | locus YDR137W, strain rgp1, active compounds read low 0.95 | locus YDR159W, strain sac3, active compounds read low 0.949 | locus YDR162C, strain NBP2, active compounds read low 0.996 | locus YDR195W, strain ref2 1.02 | locus YDR297W, strain sur2, active compounds read low 1.01 | locus YDR318W, strain mcm21, active compounds read low 0.994 | locus YDR334W, strain swr1, active compounds read low 1.02 | locus YDR335W, strain msn5, active compounds read low 1.02 | locus YDR388W, active compounds read low 0.994 | locus YDR392W, strain spt3, active compounds read low 0.831 | locus YDR502C, strain sam2, active compounds read low 0.981 | locus YEL003W, strain gim4, active compounds read low 0.95 | locus YEL037C, strain rad23, active compounds read low 0.973 | locus YEL061C, strain CIN8 (second series), active compounds read low 0.973 | locus YEL061C, strain CIN8, active compounds read low 0.996 | locus YER015W, strain faa2, active compounds read low 1.01 | locus YER016W, strain bim1, active compounds read low 1 | locus YER110C, active compounds read low 0.997 | locus YER111C, strain swi4, active compounds read low 0.985 | locus YER155C, strain BEM2 (second series), active compounds read low 1 | locus YER155C, strain BEM2, active compounds read low 1 | locus YER167W, strain BCK2, active compounds read low 1.01 | locus YFR010W, strain ubp6, active compounds read low 0.966 | locus YGL078C, strain dbp3, active compounds read low 0.994 | locus YGL086W, strain mad1, active compounds read low 1.01 | locus YGL167C, strain pmr1, active compounds read low 1 | locus YGL173C, strain kem1, active compounds read low 0.976 | locus YGL227W, strain vid30, active compounds read low 0.961 | locus YGL240W, strain doc1, active compounds read low 1.01 | locus YGL248W, strain PDE1, active compounds read low 1 | locus YGL253W, strain hxk2, active compounds read low 1.02 | locus YGR078C, strain PAC10, active compounds read low 1.01 | locus YGR135W, strain pre9, active compounds read low 0.998 | locus YGR252W, strain gcn5, active compounds read low 0.993 | locus YHR013C, strain ard1, active compounds read low 0.987 | locus YHR027C, strain rpn1, active compounds read low 1.01 | locus YHR030C, strain SLT2, active compounds read low 1.01 | locus YHR079C, strain IRE1 (second series), active compounds read low 0.988 | locus YHR079C, strain IRE1, active compounds read low 0.994 | locus YHR094C, strain hxt1, active compounds read low 0.993 | locus YHR129C, strain ARP1, active compounds read low 1 | locus YHR142W, strain chs7, active compounds read low 0.987 | locus YHR200W, strain rpn10, active compounds read low 0.997 | locus YIL066C, strain RNR3, active compounds read low 1 | locus YIL073C, strain SPO22, active compounds read low 0.969 | locus YIL125W, strain kgd1, active compounds read low 0.994 | locus YIR030C, strain dcg1, active compounds read low 0.989 | locus YJL092W, strain hpr5, active compounds read low 0.992 | locus YJL095W, strain BCK1 (second series), active compounds read low 1.02 | locus YJL095W, strain BCK1, active compounds read low 0.983 and 0.999 | locus YJL115W, strain asf1, active compounds read low 0.987 | locus YJL129C, strain trk1, active compounds read low 0.928 | locus YJL134W, strain LCB3, active compounds read low 1.01 | locus YJL154C, strain vps35, active compounds read low 0.971 | locus YJL164C, strain tpk1, active compounds read low 0.995 | locus YJL166W, strain qcr8, active compounds read low 1 | locus YJL168C, strain set2, active compounds read low 0.987 | locus YJL187C, strain SWE1 (second series), active compounds read low 1.01 | locus YJL187C, strain SWE1, active compounds read low 1.01 | locus YJR043C, strain POL32, active compounds read low 1.01
